Results as given in PubChem BioAssay (NCATS).
Results filed as inconclusive are left out. Where a call stands in place of a potency, no number is given. Activity calls are given as the source filed them. The call rests on the fitted dose curve; in most records, active means well fitted inhibition curve with a large enough effect; inconclusive means small, poorly fitted or top-dose-only effect; inactive means flat fitted curve, though single readings scatter.

molecular target: Calcium and integrin-binding protein 1 (Homo sapiens) (UniProt Q99828); experiment: Primary qHTS for Identification of Calcium Integrin Binding Protein 1 (CIB1) Competitor (AID 1508620); settings: CIB1-GST / FITC-alphaIIb peptide fluorescence polarization; series mostly up to 114 µM; further: top concentration of the series differs between compounds
How it was run: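 Fluorescence polarization competition: GST-tagged CIB1 (1 uM final) preincubated with compound 15 min at room temperature, then FITC-labelled alphaIIb peptide (100 nM final) added. After 15 min at room temperature, polarization read at Ex 480/Em 540.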

Chain of Calcium and integrin-binding protein 1 (Homo sapiens) (Q99828 whole entry, looked up): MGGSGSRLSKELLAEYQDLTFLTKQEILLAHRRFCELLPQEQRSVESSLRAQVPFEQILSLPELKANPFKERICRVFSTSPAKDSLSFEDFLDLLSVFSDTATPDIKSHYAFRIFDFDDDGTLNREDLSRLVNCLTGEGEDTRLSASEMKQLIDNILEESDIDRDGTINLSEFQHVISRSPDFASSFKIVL

Row | Structure (SMILES) | Potency | activity change, negative = inhibition
1 | Cc1[nH]c(/C=C2\C(=O)Nc3cc(-c4ccccc4)ccc32)c(C)c1CCC(=O)O | inactive | 
2 | C[C@H](Oc1cc(-n2cnc3ccc(CN4CCN(C)CC4)cc32)sc1C(N)=O)c1ccccc1C(F)(F)F | inactive | 
3 | COc1cc(C(=O)NC(=S)Nc2cccc(NC(=O)c3ccccc3)c2)cc(OC)c1OC | inactive | 
4 | O=C(NNc1nc2cc(F)ccc2n2cccc12)c1cnccn1 | inactive | 
5 | Cc1cc2ncc(C(=O)NCC(C)(C)NCC(=O)N3CCC[C@H]3C#N)cn2n1 | inactive | 
6 | COc1cc2c(NC3CCN(C(C)C)CC3)nc(N3CCC(F)(F)CC3)nc2cc1OCCCN1CCCC1 | inactive | 
7 | CCCCCCCCn1cc(CN(CC)CC)c2cc(-c3cnc(N)nc3)ccc21 | inactive | 
8 | CCOC(=O)C1=Cc2ccc(C(F)(F)C(F)(F)F)cc2N=C(N)C1 | inactive | 
9 | CC(=O)[C@H]1CC[C@H]2[C@@H]3CC=C4C[C@@H](OS(=O)(=O)O)CC[C@]4(C)[C@H]3CC[C@]12C | inactive | 
10 | O=C(NCCN1CCN(c2cccc3c2OCCO3)CC1)c1ccc(F)cc1 | inactive | 
11 | COc1ccc(C(=O)Nc2c(Cl)cncc2Cl)cc1OC1CCCC1 | inactive | 
12 | CC(C)(O)C(=O)N1CCN(c2ccc(C(F)(F)F)c(C3=C(c4c[nH]c5ccccc45)C(=O)NC3=O)c2)CC1 | inactive | 
13 | CO[C@@H]1[C@H](O)CCC2(CO2)[C@H]1[C@@]1(C)O[C@@H]1CC=C(C)C (some centres undefined) | inactive | 
14 | CC(C)(CO)c1cc2cc(NC(=O)C3(c4ccc5c(c4)OC(F)(F)O5)CC3)c(F)cc2n1CC(O)CO (centres undefined) | inactive | 
15 | Cn1c(CO)c(-c2ccccc2)c2cc([N+](=O)[O-])ccc21 | inactive | 
16 | CC(=O)O[C@H]1C[C@H](OC(C)=O)[C@]2(C)[C@H](CC[C@@]34O[C@@H]3C3=C(C)C(=O)O[C@@H]3C[C@H]42)C1(C)C | inactive | 
17 | CCNC(=O)c1noc(-c2cc(Cl)c(O)cc2O)c1-c1ccc(OC)cc1 | inactive | 
18 | Cn1ncc(Cl)c1-c1cc(C(=O)N[C@H](CN)Cc2ccc(F)c(F)c2)sc1Cl | inactive | 
19 | COc1cc2c(cc1OC(C)C)[C@H](c1ccc(Cl)cc1)N(c1ccc(N(C)CC3CCC(N4CCN(C)C(=O)C4)CC3)cc1)C(=O)C2 (some centres undefined) | inactive | 
20 | COc1cc(NC(=O)c2cc(C3CC3)on2)c(OC)cc1Cl | inactive | 

Row | Structure (SMILES) | Potency | activity change, negative = inhibition
21 | CCOC(=O)CCNc1cc(N2CCc3ccccc3CC2)nc(-c2cccnc2)n1 | inactive | 
22 | COc1ccc2cc(-c3cc(-c4cc(Cl)cc(Cl)c4)nn3C(C)c3ccc(C(=O)NCCC(=O)O)cc3)ccc2c1 (centres undefined) | inactive | 
23 | CN(C)C(=O)COC(=O)c1cc(-c2ccc(C3CCNCC3)cc2)c2ccc(-c3ccc(C(F)(F)F)cc3)cc2c1 | inactive | 
24 | Cc1nc2ccc(CN(C)c3ccc(C(=O)NC(CCC(=O)O)C(=O)O)s3)cc2c(=O)[nH]1 (centres undefined) | inactive | 
25 | C/C=C/C=C/C=C/C(=O)O[C@@H]1C=C(CO)C(O)(C(=O)OC)[C@@]2(C)CCCC(C)(C)C12 (some centres undefined) | inactive | 
26 | CC(C)S(=O)(=O)NC[C@H](C)c1ccc(-c2ccc(CCNS(C)(=O)=O)cc2)cc1 | inactive | 
27 | O=c1[nH]c2ccc(C#CCN3CCC(Cc4ccccc4)CC3)cc2[nH]1 | inactive | 
28 | CC(=O)OC1C(OC(=O)c2ccccc2)C2C(C)(C)CCC(OC(C)=O)C2(C)C23CCC(C)(C2)C(=O)CC13 (centres undefined) | inactive | 
29 | Cc1c(NC(=O)OCC2COCCN2)cn2ncnc(Nc3ccc4c(cnn4Cc4cccc(F)c4)c3)c12 (centres undefined) | inactive | 
30 | COC(=O)C[C@H]1C(C)(C)[C@H](OC(=O)c2ccccc2)C2CC3=C4CC(=O)O[C@@H](c5ccoc5)[C@]4(C)CCC3[C@@]1(C)C2=O (some centres undefined) | inactive | 
31 | C=C(C)C(=O)OC1CC(CO)CCC/C(CO)=C/C2OC(=O)C(=C)C21 (centres undefined) | inactive | 
32 | Clc1cccc(COc2cncc(N3CCNCC3)n2)c1 | inactive | 
33 | CC(C)=C[C@@H]1[C@H](CO[C@@H]2O[C@H](CO)[C@@H](O)[C@H](O)[C@H]2O)C1(C)C | inactive | 
34 | CC(C)S(=O)(=O)Nc1ccc(F)c(C(=O)c2c[nH]c3ncc(-c4cccnc4)cc23)c1F | inactive | 
35 | CC[C@@H](Nc1c(Nc2cccc(C(=O)N(C)C)c2O)c(=O)c1=O)c1cc(C(C)C)co1 | inactive | 
36 | O=C(N[C@@H]1CCCc2c1cnn2-c1ccc(F)cc1F)c1ccccn1 | inactive | 
37 | C/C=C(/C)C(=O)OC1CC(C)(C)CC2C3=CCC4C5(C)CCC(O[C@@H]6O[C@H](C(=O)O)[C@@H](O)[C@H](O)[C@H]6O[C@@H]6O[C@H](CO)[C@H](O)[C@H](O[C@@H]7OC[C@H](O)[C@H](O)[C@H]7O[C@@H]7O[C@H](CO)[C@@H](O)[C@H](O)[C@H]7O)[C@H]6O)C(C)(C)C5CCC4(C)C3(C)C(O)C(O)C12CO (some centres undefined) |  | -2.71% [at 12.4 µM] (inactive)
38 | CCC/C=C\C=C/CCc1cc(O)c([C@@H]2O[C@H](CO)[C@@H](O)[C@H](O)[C@H]2O)c(O)c1C(=O)OC | inactive | 
39 | CC1=C2C[C@@]3(C)C(CCC[C@@H]3C)C(O)C2OC1=O (some centres undefined) | inactive | 
